Test results as given in PubChem BioAssay (NCATS).
Several values for one entry are separate records, joined by “and”; a condition that tells them apart may be missing. Equal entries are not always repeated. Inconclusive results are not listed. Where a structure was tested more than once in an assay, its records may differ in their call. Activity calls are given as the source filed them. Unless noted, the call rests on the fitted dose curve; in most records, active means well fitted curve in the direction sought with a large enough effect; inconclusive means small, poorly fitted or top-dose-only effect, or another doubt; inactive means no such curve, though single readings can be large; an effect the other way counts as inactive or inconclusive.

Columns and labels:
[1] = target: Cytochrome P450 2C9 (Homo sapiens) (UniProt P11712); test: qHTS Assay for Inhibitors and Substrates of Cytochrome P450 2C9 (AID 883); further: nearly all actives have a fitted effect of over 60% in size; further: potency means the concentration at half of the fitted maximal effect
How it was run: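 Inhibition of CYP2C9 is scored as loss of luminescence, with 57uM sulphaphenazole defining 100% inhibition. Substrate Luciferin-H is used at 100uM, equal to its KM; enzyme at 10nM in 25mM KPO4, 60 min at 37C with NADPH regeneration.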

[2] = target: Cytochrome P450 2C19 (Homo sapiens) (UniProt P33261); test: qHTS Assay for Inhibitors and Substrates of Cytochrome P450 2C19 (AID 899); further: nearly all actives have a fitted effect of over 60% in size; further: potency means the concentration at half of the fitted maximal effect
How it was run: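 5nM enzyme + 10uM Luciferin-H EGE (=KM), 50mM KPO4; cpd pin-transferred, 10 min 37C; NADPH regen, 60 min 37C; stopped w/ luciferin detection reagent, 20 min; luminescence. Normalized to 57uM ketoconazole (AC100).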

[3] = qHTS Assay for Identification of Small Molecule Antagonists for NFkB Signaling Pathway (AID 895; active means well fitted inhibition curve with a large enough effect in the signal ratio, with a control signal flat, not every such curve was filed as active; the % refers to the signal ratio)
How it was run: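 Beta-lactamase reporter read-out (460 and 530 nm emission ratio, 405 nm excitation, 2 hrs substrate loading RT) after 5 hr stimulation with 10 pM TNF alpha in compound-treated NFkB-bla ME-180 cells in low-serum medium.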

[4] = Cellular Toxicity (caspase-3) HepG2 (AID 654);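 further: cells exposed to compound for 16 hours before reading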
How it was run: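 Concentration-response AC50 values reflect caspase-3/7 induction in HepG2 cells after 16 hours of compound exposure, quantified by luminescence from liberated aminoluciferin and referenced to 100 uM tamoxifen as full stimulation.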

[5] = Cellular Toxicity (caspase-3) Jurkat (AID 655);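 further: cells exposed to compound for 16 h at 37 °C before reading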; further: potency means the concentration at half of the fitted maximal effect
How it was run: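 Jurkat cells (5000/well) in complete medium exposed 16 h at 37 C; caspase-3/7 activity read by Caspase-Glo luminescence after 20 min at room temperature. Normalized to DMSO and 100 uM tamoxifen; AC50 from Hill fits.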

[6] = Cellular Toxicity (caspase-3) SHSY5Y (AID 657); further: potency means the concentration at half of the fitted maximal effect
How it was run: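 SH-SY5Y human neuroblastoma cells, 1500/well, exposed to compound for 16 hours at 37 °C in complete medium. Caspase-3/7 activity read by Caspase-Glo luminescence after 1 hr at room temperature, normalized to DMSO and 10 uM staurosporine; AC50 from Hill fit.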

[7] = Cellular Toxicity (caspase-3) Mesangial (AID 660);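 further: cells exposed to compound for 16 h before the caspase read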
How it was run: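 AC50 values come from Hill-equation fits of caspase 3/7 activation, measured as Caspase-Glo luminescence in human glomerular mesangial cells exposed to compound for 16 h at 37 °C; 100% set by 100 uM tamoxifen.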

[8] = Cellular Toxicity (caspase-3) SK-N-SH (AID 661)
How it was run: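 Apoptosis readout in SK-N-SH neuroblastoma: Caspase-Glo 3/7 luminescence following 16 hr treatment in complete culture medium. Normalization used DMSO and 10 uM staurosporine controls.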

[9] = Cellular Toxicity (caspase-3) H-4-II-E (AID 663); settings: Potency: caspase-3 activation; further: potency means the concentration at half of the fitted maximal effect;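 on caspase-3 activation: cells exposed to compound for 16 hr before readout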
How it was run: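 Caspase 3/7 activation measured by luminescent aminoluciferin substrate cleavage after 16 hr compound treatment of H-4-II-E cells in complete medium. Increase normalized between DMSO (basal) and 100 uM tamoxifen (100%); Hill-equation AC50 from concentration-response.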

[10] = Cellular Toxicity (caspase-3) Hek293 (AID 664);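 further: cells exposed to compound for 16 h at 37 °C before readout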
How it was run: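 Apoptosis readout: Caspase-Glo 3/7 signal in human HEK293 cells following 16-hour compound incubation. Responses scaled between DMSO baseline and 100 uM tamoxifen.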

[11] = Cellular Toxicity (caspase-3) N2a (AID 665);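 further: compound exposure lasted 16 h at 37 °C before readout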
How it was run: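 Concentration-response qHTS: compound-induced caspase-3/7 luminescence in N2a cells (16 h, 37 °C), relative to DMSO and 10 uM staurosporine controls; AC50 obtained using the standard Hill equation.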

[12] = Cellular Toxicity (caspase-3) NIH 3T3 (AID 666);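 further: caspase signal read after 16 h compound exposure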; further: potency means the concentration at half of the fitted maximal effect
How it was run: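 Activity: caspase-3/7 induction, NIH 3T3 cells, 16 hr treatment at 37°C, luminescent Caspase-Glo detection; AC50 via Hill equation.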

[13] = Cellular Toxicity (caspase-3) Renal Proximal Tubule (AID 667);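 further: cells exposed to compound for 16 hours at 37 °C before detection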
How it was run: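 Freshly isolated primary rat kidney proximal tubule cells, 1000/well, treated 16 hr at 37 °C, then Caspase-Glo 3/7 luminescence after 1 hr. Normalized to DMSO and 10 uM staurosporine; AC50 from Hill fit.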

[14] = target: Cytochrome P450 3A4 (Homo sapiens) (UniProt P08684); test: qHTS Assay for Inhibitors and Substrates of Cytochrome P450 3A4 (AID 884); further: nearly all actives have a fitted effect of over 50% in size; further: potency means the concentration at half of the fitted maximal effect
How it was run: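 Luminescent readout of luciferin produced by CYP3A4 (20 nM) dealkylation of Luciferin-PPXE, 25 uM (its KM). NADPH-driven reaction ran 60 min at RT after 10 min compound preincubation; data scaled to 57 uM ketoconazole as 100% inhibition.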

[15] = target: Cytochrome P450 2D6 (Homo sapiens) (UniProt P10635); test: qHTS Assay for Inhibitors and Substrates of Cytochrome P450 2D6 (AID 891); further: potency means the concentration at half of the fitted maximal effect; nearly all actives have a fitted effect of over 60% in size
How it was run: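 Luminescent read-out of luciferin formed by 5 nM human CYP2D6 demethylating 30 uM Luciferin-ME EGE (Km level) over 60 min at room temperature after NADPH regeneration addition. Data normalized to full inhibition by 1.43 uM quinidine.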

[16] = Confirmation and Secondary Assay for Modulators of Hemoglobin Beta Chain Splicing at IVS2 654 locus (AID 910);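 further: HeLa cells stably carrying EGFP split by mutant beta-globin IVS2-654 intron; per-well total GFP intensity by laser scanning cytometry after 2-day treatment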
How it was run: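 Readout: per-well total peak green fluorescence (488 nm ex, 500–520 nm em) from objects 5–250 µm, reflecting correct splicing of an EGFP-654 reporter. Compounds were applied for 2 days at 37 °C to overnight-plated HeLa EGFP-654 cells; controls were DMSO and 500 nM IVS2-654 PNA.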

[17] = target: Guanine nucleotide-binding protein G(i) subunit alpha-1 (Homo sapiens) (UniProt P63096); test: qHTS Assay for Inhibitors of RGS12 GoLoco Motif Activity (Green Fluorophore) (AID 879);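 further: negative values mean loss of peptide binding seen as reduced polarization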
How it was run: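 A drop in FITC polarization marked displacement of the FITC-tagged RGS12 GoLoco peptide (10 nM) from Gαi1 (50 nM). Compounds were incubated 10 min at room temperature in Tris pH 7.5 buffer containing 150 mM NaCl, 0.1 mM GDP and 0.05% NP40; unlabeled peptide titration served as control.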

[18] = target: Cytochrome P450 3A4 (Homo sapiens) (UniProt P08684); test: qHTS Assay for Activators of Cytochrome P450 3A4 (AID 885); further: nearly all actives have a fitted effect of over 65% in size; further: potency means the concentration at half of the fitted maximal effect
How it was run: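 Activators are scored by enhanced luminescence from CYP3A4 conversion of luciferin-PPXE (25uM, equal to KM) to luciferin, after 60 min at RT with an NADPH-regenerating system.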

Measured: Potency

Sequence of Cytochrome P450 2C19 (Homo sapiens) (P33261 whole entry, looked up): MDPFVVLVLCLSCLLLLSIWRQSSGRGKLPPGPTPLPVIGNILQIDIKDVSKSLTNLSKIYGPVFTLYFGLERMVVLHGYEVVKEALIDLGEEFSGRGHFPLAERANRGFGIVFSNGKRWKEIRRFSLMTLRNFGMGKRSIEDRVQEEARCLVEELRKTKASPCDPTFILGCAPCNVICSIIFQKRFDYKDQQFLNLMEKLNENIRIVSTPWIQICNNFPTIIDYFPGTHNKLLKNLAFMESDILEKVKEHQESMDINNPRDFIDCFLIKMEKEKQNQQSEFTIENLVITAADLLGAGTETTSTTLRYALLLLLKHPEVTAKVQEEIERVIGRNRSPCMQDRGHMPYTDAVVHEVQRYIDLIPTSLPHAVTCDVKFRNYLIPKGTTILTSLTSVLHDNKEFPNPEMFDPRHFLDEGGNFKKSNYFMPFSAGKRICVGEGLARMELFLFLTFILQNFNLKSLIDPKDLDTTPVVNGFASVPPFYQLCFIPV
Sequence of Cytochrome P450 3A4 (Homo sapiens) (P08684 whole entry, looked up): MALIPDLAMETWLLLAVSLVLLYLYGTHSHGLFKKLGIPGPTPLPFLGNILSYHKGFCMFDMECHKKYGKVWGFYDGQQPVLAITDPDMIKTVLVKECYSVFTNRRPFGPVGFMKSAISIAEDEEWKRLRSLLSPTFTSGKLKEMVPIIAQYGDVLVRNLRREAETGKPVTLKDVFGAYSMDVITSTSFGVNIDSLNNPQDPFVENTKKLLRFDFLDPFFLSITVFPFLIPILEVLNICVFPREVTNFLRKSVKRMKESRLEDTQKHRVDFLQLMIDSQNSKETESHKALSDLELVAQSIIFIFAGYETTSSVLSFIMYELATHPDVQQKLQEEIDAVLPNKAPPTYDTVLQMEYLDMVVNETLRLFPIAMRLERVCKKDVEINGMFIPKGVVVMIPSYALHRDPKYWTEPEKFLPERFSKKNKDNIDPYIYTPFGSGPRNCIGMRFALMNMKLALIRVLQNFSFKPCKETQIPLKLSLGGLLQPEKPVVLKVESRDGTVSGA
Sequence of Cytochrome P450 2C9 (Homo sapiens) (P11712 whole entry, looked up): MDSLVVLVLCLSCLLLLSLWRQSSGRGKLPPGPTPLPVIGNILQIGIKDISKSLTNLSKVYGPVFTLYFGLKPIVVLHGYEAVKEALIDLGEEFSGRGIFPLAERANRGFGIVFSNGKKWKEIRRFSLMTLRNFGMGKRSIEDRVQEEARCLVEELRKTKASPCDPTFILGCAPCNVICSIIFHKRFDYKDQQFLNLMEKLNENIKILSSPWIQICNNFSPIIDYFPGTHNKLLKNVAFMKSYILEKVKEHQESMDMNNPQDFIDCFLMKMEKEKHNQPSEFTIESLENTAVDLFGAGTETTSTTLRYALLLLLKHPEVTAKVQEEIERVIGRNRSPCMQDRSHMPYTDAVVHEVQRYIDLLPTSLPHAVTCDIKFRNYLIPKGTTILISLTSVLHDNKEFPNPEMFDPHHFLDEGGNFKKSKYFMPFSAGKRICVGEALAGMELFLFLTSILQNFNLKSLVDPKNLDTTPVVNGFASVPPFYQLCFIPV
Sequence of Cytochrome P450 2D6 (Homo sapiens) (P10635 whole entry, looked up): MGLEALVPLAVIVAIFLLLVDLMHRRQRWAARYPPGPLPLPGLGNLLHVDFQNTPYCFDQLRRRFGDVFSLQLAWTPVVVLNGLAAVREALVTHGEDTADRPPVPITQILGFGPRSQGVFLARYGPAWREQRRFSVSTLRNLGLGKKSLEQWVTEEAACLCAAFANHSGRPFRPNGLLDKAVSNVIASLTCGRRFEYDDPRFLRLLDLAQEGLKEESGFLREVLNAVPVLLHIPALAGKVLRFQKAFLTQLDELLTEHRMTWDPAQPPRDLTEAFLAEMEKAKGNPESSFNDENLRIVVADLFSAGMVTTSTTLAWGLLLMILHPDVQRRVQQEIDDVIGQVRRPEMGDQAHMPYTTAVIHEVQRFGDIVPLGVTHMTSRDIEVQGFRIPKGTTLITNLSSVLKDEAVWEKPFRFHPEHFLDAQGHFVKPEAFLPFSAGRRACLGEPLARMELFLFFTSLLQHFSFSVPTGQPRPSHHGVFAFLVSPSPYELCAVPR
Sequence of Guanine nucleotide-binding protein G(i) subunit alpha-1 (Homo sapiens) (P63096 whole entry, looked up): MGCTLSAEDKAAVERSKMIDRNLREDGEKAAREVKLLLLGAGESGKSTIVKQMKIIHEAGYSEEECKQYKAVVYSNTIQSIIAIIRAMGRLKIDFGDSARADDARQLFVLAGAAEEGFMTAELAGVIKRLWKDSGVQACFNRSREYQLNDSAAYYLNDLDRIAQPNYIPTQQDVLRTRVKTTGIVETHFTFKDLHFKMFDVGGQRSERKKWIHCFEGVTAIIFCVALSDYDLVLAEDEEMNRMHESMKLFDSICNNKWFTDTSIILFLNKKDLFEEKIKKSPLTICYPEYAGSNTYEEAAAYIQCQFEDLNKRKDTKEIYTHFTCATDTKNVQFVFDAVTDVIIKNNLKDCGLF

Cn1cnc2c(NCc3ccccc3)nc(NCCO)nc21
inactive: [1] | [2]

O=C1NC(c2cccc([N+](=O)[O-])c2)=CCN1c1ccccc1O
inactive: [1]
inactive and 6.31 µM (active): [2]

NC(N)=NCCCCN=C(N)N
inactive: [3]

COc1cc(C=O)ccc1O
not listed: [1] | [2] | [3] | [15] | [16] | [17] | [18]
inactive: all other assays above

Nc1ccc(O)cc1
inactive: [4] | [5] | [7] | [8] | [10] | [11] | [12]

CCN(CC)CCOc1ccc(/C(=C(\Cl)c2ccccc2)c2ccccc2)cc1
inactive: [1] | [14] | [16]
active: [15] 5.01 µM

C1N2CN3CN1CN(C2)C3
inactive: [14] | [16]

OC(CCCN1CCCCC1)(c1ccccc1)c1ccccc1
active: [15] 0.126 µM

O=[N+]([O-])c1ccc(-c2nc(-c3ccc(F)cc3)c(-c3ccncc3)[nH]2)cc1
active: [14] 0.158 µM
inactive: [17] | [18]

CC(=O)OC/C=C(C)/C=C/C=C(C)/C=C/C1=C(C)CCCC1(C)C
inactive: [4] | [5] | [6] | [7] | [8] | [9] | [11] | [12] | [13] | [16]

Cc1nn(-c2ccccc2)c(C)c1/C=N/N1CCN(Cc2ccccc2)CC1
active: [18] 10 µM
inactive: [14]

Cc1ccc2c(Cl)cc(Cl)c(O)c2n1
inactive: [14] | [16]

C[C@@H](C1=C(CCN(C)C)Cc2ccccc21)c1ccccn1
active: [1] 0.501 µM | [2] 2.51 µM

CC(C)(C)c1ccc(O)c(O)c1
inactive: [4] | [5] | [6] | [7] | [8] | [9] | [10] | [11] | [13] | [14]

COC(=O)c1c(Cl)c(Cl)c(C(=O)OC)c(Cl)c1Cl
inactive: [14] | [16]

Nc1ncnc2nc[nH]c12
inactive: [14] | [16]

CC(=O)OCC[N+](C)(C)C
inactive: [14] | [16]

CC(C)(c1ccc(O)cc1)c1ccc(O)cc1
not listed: [1] | [2] | [3] | [14] | [15] | [16] | [17]
inactive: all other assays above

CCCCC(CC)COC(=O)c1ccccc1C(=O)O (stereo unspecified)
not listed: [1] | [2] | [3] | [15] | [16] | [17] | [18]
inactive: all other assays above

CCCCCCCCCCCCCCCC[n+]1ccccc1
inactive: [6] | [7] | [10] | [12] | [13]

O=C(O)Cc1ccc(OCCNC[C@H](O)c2ccccc2)cc1
inactive: [14]

Cc1cc(C(C)(C)C)c(O)c(C(C)(C)C)c1
not listed: [1] | [2] | [3] | [10] | [15] | [17] | [18]
inactive: all other assays above

Nc1c2ccccc2nc2ccccc12
inactive: [7] | [13] | [16]
active: [5] 31.6 µM | [6] 39.8 µM | [9] 31.6 µM | [12] 39.8 µM

O=C(Oc1ccccc1)c1ccccc1O
inactive: [4] | [5] | [6] | [7] | [8] | [9] | [10] | [11] | [12] | [14]

Cc1ccc(O)cc1
not listed: [1] | [2] | [3] | [14] | [15] | [17] | [18]
inactive: all other assays above

CC(NCCC(c1ccccc1)c1ccccc1)c1ccccc1 (stereo unspecified)
inactive: [16]

OCc1c[nH]c2ccccc12
not listed: [1] | [2] | [3] | [15] | [17] | [18]
inactive: all other assays above

c1ccc2occc2c1
not listed: [1] | [2] | [3] | [15] | [16] | [17] | [18]
inactive: all other assays above
